Experimental data as given in PubChem BioAssay AID1159580 (chemical genetic matrix, 2015).
Where “and” joins values, the source holds several entries; their conditions need not be identical. Equal values may be shown once. The whole screen tested about 5,500 compounds, of which about 2,000 (36%) were called active. Inconclusive results (about 18%) are left out. Rule as the data show it: active = normalized growth mostly below about 0.91 (no sharp cut-off); inconclusive = no clear call, values can overlap the other calls; inactive = mostly above about 0.92. Some of the results follow.

Assay: chemical genetic growth profiling, strain panel (AID 1159580);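 also: tested at 20 µM; growth read once vehicle control cultures reached saturation at 30 °C; 1 = growth at the plate median or of vehicle wells; lower values mean less growth of the strain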
Settings: S. cerevisiae deletion strains, growth OD

Measured: normalized growth

CCCC(C)(COC(N)=O)COC(=O)NC(C)C (stereo unspecified)
inactive: locus YAL021C, strain ccr4, stronger effect = lower value 1 | locus YAL026C, strain drs2, stronger effect = lower value 0.99 | locus YAL030W, strain snc1, stronger effect = lower value 0.98 | locus YAL040C, strain CLN3, stronger effect = lower value 0.989 | locus YBL061C, strain skt5, stronger effect = lower value 1 | locus YBR009C, strain hhf1, stronger effect = lower value 0.983 | locus YBR021W, strain FUR4, stronger effect = lower value 0.991 | locus YBR023C, strain chs3, stronger effect = lower value 1.01 | locus YBR171W, strain sec66, stronger effect = lower value 1 | locus YBR229C, strain ROT2, stronger effect = lower value 0.954 | locus YBR231C, strain swc5, stronger effect = lower value 1.01 | locus YBR279W, strain paf1, stronger effect = lower value 1 | locus YCL011C, strain gbp2, stronger effect = lower value 0.996 | locus YCL016C, strain dcc1, stronger effect = lower value 0.985 | locus YCL029C, strain bik1, stronger effect = lower value 0.977 | locus YCL061C, strain MRC1, stronger effect = lower value 1 | locus YCL069W, strain vba3, stronger effect = lower value 0.992 | locus YCR088W, strain abp1, stronger effect = lower value 0.998 | locus YDL005C, strain med2, stronger effect = lower value 1 | locus YDL035C, strain GPR1, stronger effect = lower value 0.951 | locus YDL040C, strain nat1, stronger effect = lower value 1 | locus YDL074C, strain BRE1, stronger effect = lower value 0.974 | locus YDL101C, strain DUN1, stronger effect = lower value 0.982 | locus YDL134C, strain PPH21, stronger effect = lower value 0.965 | locus YDL185W, strain tfp1, stronger effect = lower value 0.945 | locus YDL192W, strain arf1, stronger effect = lower value 0.965 | locus YDR001C, strain nth1, stronger effect = lower value 0.974 | locus YDR069C, strain doa4, stronger effect = lower value 1.01 | locus YDR101C, strain arx1, stronger effect = lower value 0.983 | locus YDR137W, strain rgp1, stronger effect = lower value 0.966 | locus YDR150W, strain NUM1, stronger effect = lower value 0.983 | locus YDR159W, strain sac3, stronger effect = lower value 0.986 | locus YDR162C, strain NBP2, stronger effect = lower value 0.94 | locus YDR195W, strain ref2 1 | locus YDR297W, strain sur2, stronger effect = lower value 0.991 | locus YDR318W, strain mcm21, stronger effect = lower value 0.979 | locus YDR334W, strain swr1, stronger effect = lower value 0.979 | locus YDR335W, strain msn5, stronger effect = lower value 0.989 | locus YDR363W, strain ESC2, stronger effect = lower value 0.976 | locus YDR388W, stronger effect = lower value 0.979 | locus YDR392W, strain spt3, stronger effect = lower value 0.952 | locus YDR502C, strain sam2, stronger effect = lower value 0.984 | locus YEL003W, strain gim4, stronger effect = lower value 0.986 | locus YEL037C, strain rad23, stronger effect = lower value 0.993 | locus YEL061C, strain CIN8 (second series), stronger effect = lower value 0.975 | locus YEL061C, strain CIN8, stronger effect = lower value 0.982 | locus YER002W, strain NOP16, stronger effect = lower value 0.995 | locus YER015W, strain faa2, stronger effect = lower value 1.01 | locus YER016W, strain bim1, stronger effect = lower value 0.986 | locus YER110C, stronger effect = lower value 0.964 | locus YER111C, strain swi4, stronger effect = lower value 0.973 | locus YER155C, strain BEM2 (second series), stronger effect = lower value 1.04 | locus YER155C, strain BEM2, stronger effect = lower value 0.99 | locus YER167W, strain BCK2, stronger effect = lower value 0.989 | locus YFR010W, strain ubp6, stronger effect = lower value 0.985 | locus YGL078C, strain dbp3, stronger effect = lower value 0.981 | locus YGL086W, strain mad1, stronger effect = lower value 0.98 | locus YGL167C, strain pmr1, stronger effect = lower value 0.991 | locus YGL173C, strain kem1, stronger effect = lower value 0.993 | locus YGL227W, strain vid30, stronger effect = lower value 0.987 | locus YGL240W, strain doc1, stronger effect = lower value 1.02 | locus YGL248W, strain PDE1, stronger effect = lower value 0.991 | locus YGL253W, strain hxk2, stronger effect = lower value 0.978 | locus YGR078C, strain PAC10, stronger effect = lower value 0.988 | locus YGR135W, strain pre9, stronger effect = lower value 1 | locus YGR229C, strain SMI1, stronger effect = lower value 0.971 | locus YGR252W, strain gcn5, stronger effect = lower value 0.989 | locus YHR013C, strain ard1, stronger effect = lower value 0.967 | locus YHR027C, strain rpn1, stronger effect = lower value 1.01 | locus YHR030C, strain SLT2, stronger effect = lower value 0.992 and 0.979 | locus YHR079C, strain IRE1 (second series), stronger effect = lower value 0.989 | locus YHR079C, strain IRE1, stronger effect = lower value 0.974 | locus YHR094C, strain hxt1, stronger effect = lower value 0.969 | locus YHR129C, strain ARP1, stronger effect = lower value 0.988 | locus YHR142W, strain chs7, stronger effect = lower value 0.982 | locus YHR200W, strain rpn10, stronger effect = lower value 0.967 | locus YIL066C, strain RNR3, stronger effect = lower value 0.975 | locus YIL073C, strain SPO22, stronger effect = lower value 0.981 | locus YIL125W, strain kgd1, stronger effect = lower value 0.969 | locus YIR030C, strain dcg1, stronger effect = lower value 0.978 | locus YJL092W, strain hpr5, stronger effect = lower value 0.988 | locus YJL095W, strain BCK1 (second series), stronger effect = lower value 0.998 | locus YJL095W, strain BCK1, stronger effect = lower value 1.02 and 0.977 | locus YJL115W, strain asf1, stronger effect = lower value 0.962 | locus YJL129C, strain trk1, stronger effect = lower value 0.983 | locus YJL134W, strain LCB3, stronger effect = lower value 0.976 | locus YJL154C, strain vps35, stronger effect = lower value 0.992 | locus YJL164C, strain tpk1, stronger effect = lower value 0.966 | locus YJL166W, strain qcr8, stronger effect = lower value 1.01 | locus YJL168C, strain set2, stronger effect = lower value 0.981 | locus YJL187C, strain SWE1 (second series), stronger effect = lower value 0.987 | locus YJR043C, strain POL32, stronger effect = lower value 0.965 | locus YJR066W, strain TOR1, stronger effect = lower value 0.965 | locus YJR075W, strain HOC1, stronger effect = lower value 0.997 | locus YKL009W, strain mrt4, stronger effect = lower value 1.03 | locus YKL068W, stronger effect = lower value 0.971 | locus YKL085W, strain MDH1 (second series), stronger effect = lower value 0.982 | locus YKL085W, strain MDH1, stronger effect = lower value 0.982 | locus YKL160W, strain elf1, stronger effect = lower value 1 | locus YKR001C, strain vps1, stronger effect = lower value 0.97 | locus YKR026C, strain gcn3, stronger effect = lower value 0.989 | locus YKR091W, strain srl3, stronger effect = lower value 0.97 | locus YLL001W, strain dnm1, stronger effect = lower value 1.02 | locus YLL026W, stronger effect = lower value 1 | locus YLL041C, strain sdh2, stronger effect = lower value 1.01 | locus YLR027C, strain aat2, stronger effect = lower value 0.993 | locus YLR039C, strain RIC1, stronger effect = lower value 0.974 | locus YLR058C, strain SHM2, stronger effect = lower value 0.978 | locus YLR102C, strain apc9, stronger effect = lower value 0.982 | locus YLR113W, strain HOG1, stronger effect = lower value 0.978 | locus YLR221C, strain rsa3, stronger effect = lower value 1.01 | locus YLR258W, strain gsy2, stronger effect = lower value 0.986 | locus YLR262C, strain YPT6 (second series), stronger effect = lower value 0.991 | locus YLR262C, strain YPT6, stronger effect = lower value 0.911 | locus YLR268W, strain sec22, stronger effect = lower value 0.969 | locus YLR320W, strain mms22, stronger effect = lower value 0.985 | locus YLR330W, strain CHS5, stronger effect = lower value 0.985 | locus YLR342W, strain FKS1 (second series), stronger effect = lower value 0.995 | locus YLR342W, strain FKS1, stronger effect = lower value 1.02 | locus YLR357W, strain rsc2, stronger effect = lower value 0.949 | locus YLR370C, strain arc18, stronger effect = lower value 1.01 | locus YLR371W, strain rom2, stronger effect = lower value 0.959 | locus YLR384C, strain iki3, stronger effect = lower value 1 | locus YLR418C, strain cdc73, stronger effect = lower value 1.01 | locus YML016C, strain PPZ1, stronger effect = lower value 0.986 | locus YML032C, strain rad52, stronger effect = lower value 0.97 | locus YML120C, strain ndi1, stronger effect = lower value 1 | locus YML124C, strain tub3, stronger effect = lower value 0.986 | locus YMR058W, strain fet3, stronger effect = lower value 0.973 | locus YMR078C, strain ctf18, stronger effect = lower value 0.964 | locus YMR125W, strain sto1, stronger effect = lower value 0.975 | locus YMR129W, stronger effect = lower value 0.985 | locus YMR205C, strain PFK2, stronger effect = lower value 1 | locus YMR223W, strain ubp8, stronger effect = lower value 1 | locus YMR231W, strain pep5, stronger effect = lower value 0.999 | locus YMR263W, strain SAP30, stronger effect = lower value 0.99 | locus YMR307W, strain GAS1, stronger effect = lower value 0.942 | locus YNL067W, strain RPL9B, stronger effect = lower value 0.992 | locus YNL071W, strain lat1, stronger effect = lower value 1 | locus YNL128W, strain TEP1, stronger effect = lower value 0.97 | locus YNL153C, strain GIM3, stronger effect = lower value 0.995 | locus YNL175C, strain NOP13, stronger effect = lower value 0.988 | locus YNL183C, strain NPR1, stronger effect = lower value 0.925 | locus YNL197C, strain WHI3, stronger effect = lower value 0.95 | locus YNL209W, strain ssb2, stronger effect = lower value 0.983 | locus YNL224C, strain SQS1, stronger effect = lower value 0.996 | locus YNL233W, strain BNI4, stronger effect = lower value 1 | locus YNL248C, strain rpa49, stronger effect = lower value 0.921 | locus YNL250W, strain rad50, stronger effect = lower value 0.961 | locus YNL271C, strain bni1, stronger effect = lower value 0.979 | locus YNL298W, strain CLA4, stronger effect = lower value 0.972 | locus YNL307C, strain MCK1, stronger effect = lower value 0.979 | locus YNL322C, strain KRE1 (second series), stronger effect = lower value 1.01 | locus YNL322C, strain KRE1, stronger effect = lower value 0.995 | locus YNR049C, strain mso1, stronger effect = lower value 0.986 | locus YNR052C, strain pop2, stronger effect = lower value 0.974 | locus YOL012C, strain htz1 1.03 | locus YOL147C, strain pex11, stronger effect = lower value 0.991 | locus YOR001W, strain rrp6, stronger effect = lower value 1.02 | locus YOR061W, strain CKA2, stronger effect = lower value 0.962 | locus YOR069W, strain VPS5, stronger effect = lower value 0.984 | locus YOR070C, strain gyp1, stronger effect = lower value 0.992 | locus YOR080W, strain dia2, stronger effect = lower value 1.01 | locus YOR083W, strain WHI5 (second series), stronger effect = lower value 0.975 | locus YOR083W, strain WHI5, stronger effect = lower value 1.03 | locus YOR106W, strain vam3, stronger effect = lower value 1.02 | locus YOR136W, strain idh2, stronger effect = lower value 0.973 | locus YOR144C, strain elg1, stronger effect = lower value 0.984 | locus YOR184W, strain ser1, stronger effect = lower value 0.965 | locus YOR231W, strain MKK1, stronger effect = lower value 0.981 | locus YOR265W, strain rbl2, stronger effect = lower value 1 | locus YOR270C, strain vph1, stronger effect = lower value 0.968 | locus YOR290C, strain snf2, stronger effect = lower value 0.982 | locus YOR316C, strain cot1, stronger effect = lower value 0.948 | locus YPL051W, strain arl3, stronger effect = lower value 1.02 | locus YPL055C, strain LGE1, stronger effect = lower value 0.988 | locus YPL078C, strain atp4, stronger effect = lower value 1.01 | locus YPL106C, strain sse1, stronger effect = lower value 0.984 | locus YPL240C, strain hsp82, stronger effect = lower value 1 | locus YPL241C, strain CIN2, stronger effect = lower value 0.999 | locus YPL256C, strain CLN2, stronger effect = lower value 0.965 | locus YPR119W, strain clb2, stronger effect = lower value 0.977 | locus YPR141C, strain kar3, stronger effect = lower value 0.956 | locus YPR163C, strain tif3, stronger effect = lower value 0.975 | locus YPR167C, strain met16, stronger effect = lower value 0.985 | strain wtn01, stronger effect = lower value 0.996
